Sampled rows, rich in hits. Any-hit rate of the full collection: about 3.7%.
CHT inh: human CHT choline transport inhibition; Q9GZV3; CHT-expressing cells, membrane potential dye, choline response; active compounds read low; B-score at 10 µM; 0.86% of 310,000 active;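 active means B-score over 3 SD under the library average, and starting fluorescence ratio not unusually high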;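 further: choline stimulus applied at its EC90 after an EC20 pre-addition; B-score computed on integrated fluorescence ratio after choline addition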
GPR7 antagonist: blocks human GPR7 receptor signaling; P48145; GPR7-expressing cells, fluorescence antagonist assay; inhibition, % at 4.4 µM; 1.1% of 290,000 active; in the data active means inhibition above about 16%, passing the limit was not always enough;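 further: cells stimulated with the agonist NPW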
ANO1 block: inhibitors of mouse TMEM16A calcium-activated chloride channel. 1.2% of 310,000 active. normalized B-score (activity score, 25-100; higher = stronger inhibition) at 10 µM. HEK293 TMEM16A/YFP iodide influx fluorescence, ionomycin. Q8BHY3;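 active means ratio plate-corrected score three or more library SD toward inhibition, starting fluorescence score within five deviations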;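 further: score derived from kinetic fluorescence span divided by baseline fluorescence per well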
ANO1 activ: activators or potentiators of mouse TMEM16A chloride channel | HEK293 TMEM16A/YFP-H148Q/I152L, iodide quench fluorescence; active compounds read low | B-score at 10 µM | 0.3% of 340,000 active;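 active means fluorescence-ratio B-score plate-corrected deviation score at least 3 library SD below zero, with starting fluorescence score within 5 deviations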;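 further: channel opened by trigger with iodide after compound preincubation; score built on the fluorescence ratio of max minus min over baseline; more negative score means more quench and so TMEM16A activation or potentiation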
Kir21 block: blocks the mouse Kir2.1 inward-rectifier potassium channel | P35561 | HEK293-Kir2.1, FluxOR thallium flux fluorescence; active compounds read low | B-score at 10 µM | 0.85% of 310,000 active;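 active means fluorescence ratio B-score at or below minus 3 SD of library scores, with starting-brightness B-score within 2 SD, cut at about -4.2 in these data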;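 further: channel flux triggered by added potassium and thallium sulfate stimulus; B-score of peak minus minimum fluorescence over baseline after thallium stimulus; more negative B-score means stronger Kir2.1 block with less thallium influx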
Target sequence (P35561 whole entry, looked up): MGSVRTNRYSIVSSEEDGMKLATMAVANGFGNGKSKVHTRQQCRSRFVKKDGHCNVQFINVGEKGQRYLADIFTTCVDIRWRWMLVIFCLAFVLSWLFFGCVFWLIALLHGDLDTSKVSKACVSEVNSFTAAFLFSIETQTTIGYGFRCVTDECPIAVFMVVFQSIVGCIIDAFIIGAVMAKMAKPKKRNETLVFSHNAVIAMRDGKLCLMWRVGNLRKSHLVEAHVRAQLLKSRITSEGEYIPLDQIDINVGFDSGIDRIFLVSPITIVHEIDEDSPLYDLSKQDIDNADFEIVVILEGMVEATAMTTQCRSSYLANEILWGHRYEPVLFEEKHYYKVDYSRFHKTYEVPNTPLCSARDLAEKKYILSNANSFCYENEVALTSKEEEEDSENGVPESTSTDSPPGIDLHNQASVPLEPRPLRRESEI
CHT allo act: allosteric activators of human choline transporter CHT; Q9GZV3; CHT-expressing cells, membrane potential dye, choline EC20; active compounds read high; LV-AA mutant CHT in HEK293 cells; B-score at 10 µM; 0.49% of 310,000 active; AID 488977;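 active means initial fluorescence not abnormally high and integrated response B-score, plate-corrected, over 3 SD above library mean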
TMEM16A reconf: TMEM16A (mouse) chloride channel inhibition, re-confirmation. shares compounds with ANO1 block. HEK293 TMEM16A/YFP-H148Q, iodide quench fluorescence; ionomycin added to raise cell calcium. inhibition, % at 10 µM. 39% of 2,300 active. AID 652189;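 active means mean duplicate percent inhibition, scaled so buffer wells are 0 and the reference blocker 100, over three buffer SD above buffer mean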
HEK293 Ca mobil: calcium mobilization counter-screen hit for TMEM16A inhibitor series; shares compounds with ANO1 block; TMEM16A/YFP HEK293, Fluo4 calcium mobilization; calcium response (% of ionomycin), % at 10 µM; 2% of 2,300 active;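 active means duplicate-averaged calcium signal over 20% of the ionomycin maximum, relative to buffer baseline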;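 further: each well's signal is peak minus trough fluorescence divided by its pre-addition baseline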
Parental YFP cnt: parental YFP-HEK293 iodide quench counter-screen activity. ionomycin. 2,300 tested, under 10 active. YFP ratio F(max-min)/F0 at 10 µM. shares compounds with ANO1 block. AID 652233;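 active means yellow fluorescent protein signal ratio exceeding the buffer control mean by over 5 SD of those controls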;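 further: ratio is mean of duplicate wells from kinetic YFP trace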
ClC-1 rat inh: blocks the rat ClC-1 voltage-dependent chloride channel; CHO ClC-1-YFP, iodide influx fluorescence quench; iodide control reads 0, buffer control 100; 2,300 tested, under 10 active; shares compounds with ANO1 block; AID 652236; ratio percent, % at 10 µM;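 active means duplicate-mean ratio percent above the mean of iodide-only control wells, which defines zero, plus 5 of their SD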;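 further: higher percent means stronger block of ClC-1 iodide influx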
Numbers stand for hits; – = inactive; · = no result given.

SMILES	CHT inh	GPR7 antagonist	ANO1 block	ANO1 activ	Kir21 block	CHT allo act	TMEM16A reconf	HEK293 Ca mobil	Parental YFP cnt	ClC-1 rat inh
O=C(c1cnn2c1NC(c1ccco1)CC2C(F)(F)F)N1CCN(c2cccc(Cl)c2)CC1 (stereo unspecified)	–	–	25	–	–	–	–	–	–	–
COc1cccc(Nc2nc(NCCO)c3ccccc3n2)c1	–	–	–	–	–	–	·	·	·	·
O=C(c1cc2c(ccc3ccccc32)oc1=O)N1CCCC1	–	–	100	–	–	–	–	–	–	–
CC(C)(C)C(=O)COC(=O)CCc1nc2ccccc2[nH]c1=O	–	–	25	–	–	–	–	–	–	–
CC1CCC(NC(=O)COC(=O)CCC(=O)c2ccc(Cl)s2)CC1 (stereo unspecified)	–	·	–	–	–	–	·	·	·	·
CCOc1ccccc1/C=C/c1onc(C)c1S(=O)(=O)N1CCC(C(=O)N2CCCCCC2)CC1	–	–	–	–	–	–	·	·	·	·
Cc1cc(SCc2cccc([N+](=O)[O-])c2)nc(=O)[nH]1	–	–	–	–	–	–	·	·	·	·
COCCN(C(=S)Nc1ccc(C(C)C)cc1)C(C)c1cccs1 (stereo unspecified)	–	–	25	–	–	–	–	–	–	–
COc1ccc(S(=O)(=O)Nc2ccccc2C(F)(F)F)cc1	–	–	100	–	–	–	–	–	–	–
CC1CCCCC1NC(=O)COC(=O)c1ccc2c(c1)NC(=O)CS2 (stereo unspecified)	·	·	·	–	·	·	·	·	·	·

Compound activity (PubChem BioAssay)
